# Experimental data reported in the supplement of paper PMC7366291.
# Structures can show the parent of a compound that is named as a salt. ± gives the standard deviation or the standard deviation of the averaged measurements.
# Columns and labels:
# Details in all cases: 25 µM; exposure: 24-48 hpf
# [1] = system: Danio rerio Tg(wt1b:EGFP) embryo, pronephros; test: glomerular separation, fold change vs DMSO control; higher = glomeruli further apart (abnormal)
# How it was run: (§1)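 Each feature value is a fold change relative to the mean of same-day DMSO-treated embryos. Embryos of the Tg(wt1b:EGFP) zebrafish line, dechorionated, received 25 μM compound in 0.5% DMSO from 24 to 48 hpf at 28.5°C, in HEPES-buffered E3 with 0.003% PTU. Distances and angles were computed by a Fiji macro from 16 manually set reference points on maximum projections of dorsal pronephros images, and values beyond 2 SD of the feature mean were removed.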
# [2] = system: Danio rerio Tg(wt1b:EGFP) embryo, pronephros; test: glomerular width (mean of left and right), fold change vs DMSO control; higher = wider glomerulus
# How it was run: as §1
# [3] = system: Danio rerio Tg(wt1b:EGFP) embryo, pronephros; test: fraction of imaged embryos annotated as normal kidney; higher = less nephrotoxic; extreme values may be limits of the assay
# How it was run: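 Dechorionated Tg(wt1b:EGFP) zebrafish embryos were exposed in 12-well plates to 25 μM compound in 0.5% DMSO, 5 mM HEPES-buffered E3 with 0.003% PTU, from 24 to 48 hpf at 28.5°C. Tricaine-anaesthetised larvae were oriented dorsally in agarose-filled 96-well plates, and pronephroi were imaged by widefield fluorescence (470 nm, 10 z-slices). Each embryo was manually annotated from maximum projections. The read-out is the fraction of embryos per treatment assigned to the normal-kidney category.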
# [4] = system: Danio rerio Tg(wt1b:EGFP) embryo, pronephros; test: pronephric angle neck segment to proximal convoluted tubule (mean of left and right), fold change vs DMSO control; higher = larger pronephric angle
# How it was run: as §1
structure (smiles),measurement,setting,value
CN1C(C(=O)Nc2ccccn2)=C(O)c2ccccc2S1(=O)=O [Piroxicam],glomerular separation,[1],6.43 ± 2.4
same,glomerular width,[2],0.525 ± 0.012
same,fraction of imaged embryos annotated as normal kidney,[3],0
same,pronephric angle neck segment,[4],1.78 ± 0.095
Nc1nc(N)nc(-c2cc(Cl)ccc2Cl)n1 [Irsogladine maleate],glomerular separation,[1],1.11 ± 0.39
same,glomerular width,[2],0.976 ± 0.016
same,fraction of imaged embryos annotated as normal kidney,[3],0.909
same,pronephric angle neck segment,[4],1.07 ± 0.029
NCCc1c[nH]cn1 [Histamine dihydrochloride],glomerular separation,[1],1.1 ± 0.25
same,glomerular width,[2],0.9518 ± 0.0028
same,fraction of imaged embryos annotated as normal kidney,[3],0.833
same,pronephric angle neck segment,[4],1.03 ± 0.03
CN(C)/N=N/c1[nH]cnc1C(N)=O [Dacarbazine],glomerular separation,[1],0.922 ± 0.21
same,glomerular width,[2],0.991 ± 0.037
same,fraction of imaged embryos annotated as normal kidney,[3],1
same,pronephric angle neck segment,[4],0.997 ± 0.06
CC(CN(C)C)C(C)(O)Cc1ccc(Cl)cc1 (configuration not stated) [Clobutinol hydrochloride],glomerular separation,[1],1.4 ± 0.46
same,glomerular width,[2],0.945 ± 0.026
same,fraction of imaged embryos annotated as normal kidney,[3],0.75
same,pronephric angle neck segment,[4],0.979 ± 0.034
CC(=O)[C@@]12O[C@](C)(c3ccccc3)O[C@@H]1C[C@H]1[C@@H]3CCC4=CC(=O)CC[C@]4(C)[C@H]3CC[C@@]12C [Algestone acetophenide],glomerular separation,[1],1.76 ± 0.84
same,glomerular width,[2],1.05 ± 0.047
same,fraction of imaged embryos annotated as normal kidney,[3],0.5
same,pronephric angle neck segment,[4],1.02 ± 0.048
CCn1nc(C(=O)O)c(=O)c2cc3c(cc21)OCO3 [Cinoxacin],glomerular separation,[1],1.07 ± 0.43
same,glomerular width,[2],0.979 ± 0.031
same,fraction of imaged embryos annotated as normal kidney,[3],0.8
same,pronephric angle neck segment,[4],1.05 ± 0.1
Cc1c(NC(=O)c2cccnc2)c(=O)n(-c2ccccc2)n1C [Nifenazone],glomerular separation,[1],0.806 ± 0.28
same,glomerular width,[2],1.03 ± 0.014
same,fraction of imaged embryos annotated as normal kidney,[3],0.833
same,pronephric angle neck segment,[4],1 ± 0.023
Cc1ccc(N(CC2=NCCN2)c2cccc(O)c2)cc1 [Phentolamine hydrochloride],glomerular separation,[1],1.13 ± 0.33
same,glomerular width,[2],1.08 ± 0.02
same,fraction of imaged embryos annotated as normal kidney,[3],0.667
same,pronephric angle neck segment,[4],0.994 ± 0.018
C=CCSCC1Nc2cc(Cl)c(S(N)(=O)=O)cc2S(=O)(=O)N1 (configuration not stated) [Althiazide],glomerular separation,[1],1.08 ± 0.28
same,glomerular width,[2],0.962 ± 0.12
same,fraction of imaged embryos annotated as normal kidney,[3],0.5
same,pronephric angle neck segment,[4],1.09 ± 0.083
CC(=O)c1ccc2c(c1)N(CCCN(C)C)c1ccccc1S2 [Acetopromazine maleate salt],glomerular separation,[1],0.953 ± 0.23
same,glomerular width,[2],0.924 ± 0.071
same,fraction of imaged embryos annotated as normal kidney,[3],1
same,pronephric angle neck segment,[4],0.969 ± 0.02
CC1COc2c(N3CCN(C)CC3)c(F)cc3c(=O)c(C(=O)O)cn1c23 (configuration not stated) [Ofloxacin],glomerular separation,[1],1.32 ± 0.67
same,glomerular width,[2],1.043 ± 0.0041
same,fraction of imaged embryos annotated as normal kidney,[3],0.833
same,pronephric angle neck segment,[4],1.06 ± 0.038
CN1CC2c3ccccc3Oc3ccc(Cl)cc3C2C1 (configuration not stated) [Asenapine maleate],glomerular separation,[1],0.806 ± 0.35
same,glomerular width,[2],0.991 ± 0.088
same,fraction of imaged embryos annotated as normal kidney,[3],0.583
same,pronephric angle neck segment,[4],0.7772 ± 0.0031
CC[C@@H]1C(=O)OC[C@@H]1Cc1cncn1C [Pilocarpine nitrate],glomerular separation,[1],1.19 ± 0.19
same,glomerular width,[2],1.04 ± 0.051
same,fraction of imaged embryos annotated as normal kidney,[3],0.667
same,pronephric angle neck segment,[4],1.02 ± 0.021
CN1[C@@H]2CC[C@H]1C[C@@H](OC(=O)c1c[nH]c3ccccc13)C2 [Tropisetron hydrochloride],glomerular separation,[1],1.8 ± 0.91
same,glomerular width,[2],1.02 ± 0.051
same,fraction of imaged embryos annotated as normal kidney,[3],0.667
same,pronephric angle neck segment,[4],1.06 ± 0.067
CC(C(=O)O)c1ccc(C(=O)c2cccs2)cc1 (configuration not stated) [Suprofen],glomerular separation,[1],1.78 ± 0.63
same,glomerular width,[2],1.02 ± 0.14
same,fraction of imaged embryos annotated as normal kidney,[3],0.75
same,pronephric angle neck segment,[4],1.03 ± 0.081
O=C(O)CNC(=O)C(CS)Cc1ccccc1 (configuration not stated) [Thiorphan],glomerular separation,[1],0.84 ± 0.35
same,glomerular width,[2],1.04 ± 0.036
same,fraction of imaged embryos annotated as normal kidney,[3],0.75
same,pronephric angle neck segment,[4],0.994 ± 0.017
CN1C(=O)OC(C)(C)C1=O [Trimethadione],glomerular separation,[1],0.837 ± 0.27
same,glomerular width,[2],0.996 ± 0.064
same,fraction of imaged embryos annotated as normal kidney,[3],0.75
same,pronephric angle neck segment,[4],0.935 ± 0.026
CNNCc1ccc(C(=O)NC(C)C)cc1 [Procarbazine hydrochloride],glomerular separation,[1],1.02 ± 0.24
same,glomerular width,[2],0.973 ± 0.017
same,fraction of imaged embryos annotated as normal kidney,[3],1
same,pronephric angle neck segment,[4],1.084 ± 0.0049
Cc1ccnc(NS(=O)(=O)c2ccc(N)cc2)n1 [Sulfamerazine],glomerular separation,[1],0.775 ± 0.22
same,glomerular width,[2],1.03 ± 0.011
same,fraction of imaged embryos annotated as normal kidney,[3],0.909
same,pronephric angle neck segment,[4],0.974 ± 0.085
COc1c(N2C[C@@H]3CCCN[C@@H]3C2)c(F)cc2c(=O)c(C(=O)O)cn(C3CC3)c12 [Moxifloxacin],glomerular separation,[1],0.919 ± 0.39
same,glomerular width,[2],0.971 ± 0.024
same,fraction of imaged embryos annotated as normal kidney,[3],0.909
same,pronephric angle neck segment,[4],0.998 ± 0.029
COc1ccc2c(c1)c(CC(=O)OCC(=O)O)c(C)n2C(=O)c1ccc(Cl)cc1 [Acemetacin],glomerular separation,[1],1.28 ± 0.69
same,glomerular width,[2],1.04 ± 0.027
same,fraction of imaged embryos annotated as normal kidney,[3],0.917
same,pronephric angle neck segment,[4],1.08 ± 0.039
Cc1onc(-c2c(F)cccc2Cl)c1C(=O)N[C@@H]1C(=O)N2[C@@H]1SC(C)(C)[C@@H]2C(=O)O [Flucloxacillin sodium],glomerular separation,[1],1.05 ± 0.33
same,glomerular width,[2],0.989 ± 0.024
same,fraction of imaged embryos annotated as normal kidney,[3],0.833
same,pronephric angle neck segment,[4],0.958 ± 0.025
Cc1[nH]c(=O)c(C#N)cc1-c1ccncc1 [Milrinone],glomerular separation,[1],1.13 ± 0.36
same,glomerular width,[2],1.01 ± 0.047
same,fraction of imaged embryos annotated as normal kidney,[3],0.917
same,pronephric angle neck segment,[4],0.9759 ± 0.0011
CC(C)COCC(CN(Cc1ccccc1)c1ccccc1)N1CCCC1 (configuration not stated) [Bepridil hydrochloride],glomerular separation,[1],0.94 ± 0.41
same,glomerular width,[2],1.03 ± 0.03
same,fraction of imaged embryos annotated as normal kidney,[3],0.818
same,pronephric angle neck segment,[4],0.993 ± 0.033
N[C@@H](Cc1ccc(O)c(O)c1)C(=O)O [Levodopa],glomerular separation,[1],1.02 ± 0.31
same,glomerular width,[2],1.06 ± 0.048
same,fraction of imaged embryos annotated as normal kidney,[3],0.917
same,pronephric angle neck segment,[4],0.972 ± 0.018
COc1cc2nc(N3CCN(C(=O)c4ccco4)CC3)nc(N)c2cc1OC [Prazosin hydrochloride],glomerular separation,[1],0.618 ± 0.16
same,glomerular width,[2],1 ± 0.021
same,fraction of imaged embryos annotated as normal kidney,[3],0.917
same,pronephric angle neck segment,[4],1.03 ± 0.04
O=C(NC(Cc1cc(=O)[nH]c2ccccc12)C(=O)O)c1ccc(Cl)cc1 (configuration not stated) [Rebamipide],glomerular separation,[1],0.748 ± 0.25
same,glomerular width,[2],0.942 ± 0.061
same,fraction of imaged embryos annotated as normal kidney,[3],0.917
same,pronephric angle neck segment,[4],0.972 ± 0.034
